TRHR PAM = qHTS for Small Molecule Agonists and Allosteric Enhancers of Human TRH Receptor: Primary Screen for Enhancers; AID 493056, 2011; enhancement, % at 2 µM; Thyrotropin-releasing hormone receptor (Homo sapiens), P34981; TRHR cells, fluo-8 calcium fluorescence, EC20 TRH enhancement; actives 0.66% (n = 360,000); in the data active = enhancement above about 30%; also: 0% is about no effect
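Enhancer read-out: after compound pinning and an initial kinetic agonist-mode read, an EC20 of TRH (10 nM final) was injected and fluo-8 calcium signal (Ex 480/Em 530) followed at 1 s/cycle for 100 cycles in TRHR-expressing cells.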
USP1-UAF1 inh = Inhibitors of USP1/UAF1: Primary Screen; Ubiquitin carboxyl-terminal hydrolase 1 (Homo sapiens), O94782; recombinant USP1/UAF1, Ub-Rhodamine cleavage fluorescence; Potency, µM (doses to about 57.1 µM), for the others: at the highest dose activity change, negative = inhibition, usual class: inhibitors; actives 0.23% (n = 390,000); AID 743255, 2014; active = well fitted inhibition curve with a large enough effect; also: potency is read from the fitted curve at half-maximal effect; % is scaled to controls: 0 for no effect and ±100 for the full control effect; nearly all actives have a fitted effect of over 60% in size
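USP1/UAF1 complex (1 nM) preincubated 15 min at room temperature with compound, then Ub-Rho substrate (150 nM final) added. Kinetic fluorescence at 480/540 nm over 6 reads at 60 s intervals; 50 mM HEPES pH 7.8, 0.5 mM EDTA, 0.1 mg/ml BSA, 1 mM TCEP, 0.01% Tween-20.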
TRHR agonist = qHTS for Small Molecule Agonists and Allosteric Enhancers of Human TRH Receptor: Primary Screen for Agonists; activation, % at 2 µM; actives 0.18% (n = 360,000); TRHR cells, calcium flux fluo-8, FDSS agonist mode; AID 493084, 2011; Thyrotropin-releasing hormone receptor (Homo sapiens), P34981; also: 0% is about no effect
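In this calcium-flux screen, cells bearing human TRHR are dye-loaded with fluo-8, baselined for 10 cycles, then exposed to library compounds; positive kinetic calcium responses during the agonist phase mark hits, with TRH as control.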
D1 ag = Allosteric Agonists of the Human D1 Dopamine Receptor: qHTS; activation, % at 2 µM; actives 1% (n = 360,000); AID 504660, 2011; D(1A) dopamine receptor (Homo sapiens), P21728; HEK293 T-REx D1 cells, calcium flux, agonist mode; also: 0% is about no effect
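Tetracycline-induced HEK293 TREx D1 cells, force-coupled to calcium signalling, were dye-loaded with a no-wash calcium kit. Compound was pin-added after a 10 s baseline. Fluorescence was read kinetically at 1 cycle/s for 180 s, with calcium rises flagged as agonism.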
D1 antagonist = Antagonist of Human D 1 Dopamine Receptor: qHTS | HEK293 TREx D1 cells, calcium flux, dopamine EC80; hits give low values | activity change, negative = inhibition, % at 10 µM | actives 3.2% (n = 360,000) | AID 504652, 2011; in the data active = activity change below about -30%; also: % is scaled to controls: 0 for no effect and ±100 for the full control effect
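Using tetracycline-induced force-coupled D1 Hek293 cells and a calcium dye, signals were followed for 180 s after compound, then for 180 s after EC80 dopamine, to detect inhibitors.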
D1 PAM = Potentiators of Human D1 Dopamine Receptor: qHTS | actives 0.036% (n = 360,000) | potentiation, % at 10 µM | D(1A) dopamine receptor (Homo sapiens), P21728 | HEK293 TREx D1 cells, calcium flux, dopamine EC20 potentiation; in the data active = potentiation above about 30%; also: 0% is about no effect
Numbers without * were called inactive; u = inconclusive; x = no result given. Rows were chosen to be rich in hits. Some 4.4% of all compounds tested hit in one or more screens of this group. Rule as the data show it, unless noted: active = activation above about 30%; inactive = the rest.

SMILES	TRHR PAM	USP1-UAF1 inh	TRHR agonist	D1 ag	D1 antagonist	D1 PAM
COc1cc(C(=O)NNC(=S)NC(=O)c2ccc(F)cc2)cc(OC)c1OC	8	-12%	0	44*	-4	-3
COc1ccc(NC(=O)N2CCCC(c3nc(-c4ccc(OC)cc4)no3)C2)cc1 (configuration not stated)	-1	-22%	-1	4	-14	-3
COC(=O)c1cc2oc3ccccc3c2n1Cc1nc(-c2ccccc2Cl)oc1C	0	-13%	0	0	25	-2
Cc1ccc(-n2nc(C)c3c(C(F)(F)F)cc(-c4cccnc4)nc32)cc1C	0	3%	1	0	-50*	1
CCOc1ccc(Nc2oc(-c3ccc(COc4ccccc4C)o3)nc2C#N)cc1	0	-5%	0	2	6	-2
CNC(=O)c1c(NC(=O)c2ccc(S(=O)(=O)N(C)c3ccccc3)cc2)sc2c1CCN(C(C)C)C2	3	-23%	62*	90*	-12	-1
Cc1ccc(Cl)cc1NC(=O)c1cc2c(=O)n3cccc(C)c3nc2n1C	7	u	0	3	-1	-2
CC(NC(=O)Nc1ccc(Cl)cc1)C(c1cccs1)N1CCOCC1 (configuration not stated)	-1	-17%	1	0	-8	0
CCn1nc(C)cc1C(=O)OCC(=O)c1ccc(Cl)cc1	0	-8%	0	3	-63*	-8
NC(=O)COc1ccc(C(=O)NCC2(N3CCOCC3)CCCCC2)cc1	0	-21%	0	0	-32*	0
CCCCC(=O)NC(NC(=S)N1CCOCC1)C(Cl)(Cl)Cl (configuration not stated)	-2	-3%	0	5	-34*	5
O=C(CCc1ccccc1)NC(=S)Nc1ccccc1Br	0	-19%	1	1	x	-5
O=C(c1cc(-c2ccc(F)cc2)nc2ccccc12)N1CCN(C2CCS(=O)(=O)C2)CC1 (configuration not stated)	4	-13%	0	0	-32*	1
Nc1ccc2nc(-c3ccccc3)c(-c3ccccc3)nc2c1	19	u	32*	61*	0	9
Cc1cccc(N(C(=O)c2nsc(Cl)c2Cl)C(C(=O)NC2CCCC2)c2ccc(O)cc2)c1C (configuration not stated)	-6	-16%	0	6	-40*	-8
CCOC(=O)Cc1csc(NC(=O)Cc2ccc(Cl)cc2)n1	0	-5%	-1	8	-2	-2
Cc1ccc(/C=N\NC(=O)Cn2nnc3ccccc32)o1	33*	-11%	0	2	16	-2
COc1ccc(C2CC(=O)c3c(C)nc(N4CCN(C=O)CC4)nc3C2)c(OC)c1 (configuration not stated)	-3	u	-1	0	-3	-4
CC(C)(C)C1CCc2c(sc(NC(=O)CCC(=O)O)c2C(=O)Nc2ccccc2C(F)(F)F)C1 (configuration not stated)	7	u	-1	-2	-6	0
O=C(Cn1c(=O)n(CCCS(=O)(=O)C2CCCCC2)c(=O)c2ccccc21)Nc1ccc(F)c(Cl)c1	0	-21%	1	1	-12	-5
CCOc1ccc(CNC(=O)CCC(=O)N2CC3CCCN3c3ccccc32)cc1 (configuration not stated)	7	-1%	0	1	12	-1
CCc1cccc(NC(=O)c2cc3c(=O)[nH]c4ccccc4c3n2C)c1	29	-15%	-1	4	34	3
Cc1ccc(N2CC(=O)N(NC(=O)c3sc4nc(C)cc(C)c4c3N)CC2=O)cc1	38*	-20%	0	3	-4	2
O=C(NCCCN1CCCCC1)c1cc(Sc2ccc(Cl)cc2)nc2ccccc12	-1	5%	1	18	-18	-2
